Compound activity as filed in PubChem.
Most compounds without a hit are left out; they make up all but 6.5% or so of the library.
HCMV inh = human cytomegalovirus inhibition | HFF cells, HCMV-luciferase reporter, 72 h; hits give low values | actives 4.5% (n = 410,000) | AID 1259415 | activity change, negative = inhibition, % at 57.5 µM; in the data active = activity change below about -60%; inconclusive = no clear call, values can overlap the other calls; inactive = above about -39%
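After 16 h attachment at 37C, HFF cells received test compound and HCMV-luciferase (1 PFU/cell); reporter luminescence read 72 h later, data normalized against buffer-only and known inhibitor Salinomycin.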
FMDV inh = blocks foot and mouth disease virus; FMDV antiviral cell-based qHTS; Potency, µM (titrated, usually from 57.9 µM), for inactives: at the top dose activity change, negative = inhibition, most hits filed as inhibitors; actives 1.2% (n = 410,000); calls by dose curve; tested in HEK293T cells; note: read-out not given here; potency is the fitted concentration of half-maximal effect; nearly all actives have a fitted effect of over 45% in size
Marburg entry inh = inhibitors of Marburg virus binding or cell entry | Marburg virus pseudotyped entry inhibition, cell reporter | Potency, µM (doses to about 37.8 µM), for inactives: at the top dose activity change, negative = inhibition, actives largely listed as inhibitors | actives 1.8% (n = 300,000) | AID 540276; calls by dose curve; tested in HEK293 cells; note: potency is the fitted concentration of half-maximal effect
Lassa entry inh = blocks Lassa virus binding to or entry into cells. Lassa virus pseudotype entry inhibition, cell reporter. Potency, µM (top dose mostly 37.9 µM), inactives show top-dose activity change, negative = inhibition, actives largely listed as inhibitors. actives 1.2% (n = 300,000); calls by dose curve; tested in HEK293 cells; note: potency is the fitted concentration of half-maximal effect; nearly all actives have a fitted effect of over 50% in size
Vaccinia mCherry = inhibitors of vaccinia virus infection (mCherry reporter signal); Vaccinia virus mCherry reporter infection, fluorescence; Potency, µM (highest dose often 36.5 µM), without a hit: top-dose activity change, negative = inhibition, actives largely listed as inhibitors; AID 720579; actives 0.63% (n = 310,000); calls by dose curve; tested in A549 cells; note: potency is the fitted concentration of half-maximal effect; nearly all actives have a fitted effect of over 35% in size
VACV Venus inh = inhibitors of vaccinia virus (Venus reporter); Vaccinia virus Venus reporter expression, fluorescence; Potency, µM (doses to about 36.5 µM), for the others: at the top dose activity change, negative = inhibition, usual class: inhibitors; actives 0.46% (n = 330,000); calls by dose curve; tested in A549 cells; note: potency is the fitted concentration of half-maximal effect; nearly all actives have a fitted effect of over 30% in size
Starred values were filed as active, the others as inactive; i = inactive; u = inconclusive; x = no result shown; [ ] = remark or other dose. % is set by controls: 0 for no effect and ±100 for the full control effect.

SMILES	HCMV inh	FMDV inh	Marburg entry inh	Lassa entry inh	Vaccinia mCherry	VACV Venus inh
O=C(O)c1ccc(-n2cccc2/C=N/NC(=O)c2cc3cc(Br)ccc3o2)cc1	x	x	-12%[46.1 µM]	x	x	x
CC(CN1CCOCC1)OC(=O)Cc1ccc(Cl)cc1 (centres undefined)	7	4%	-5%[46.1 µM]	-12%	4%	3%
Cc1ccc(C=C2C(Cl)=C(Cl)C(Cl)=C2Cl)cc1	x	18µM*	17%[46.1 µM]	13%	4%	10%
Cc1ccc(CNC(=O)c2ccc(Nc3nc4ccccc4n4nnnc34)cc2)cc1	4	25%	u	u	u	u
O=C([C@@H]1C[C@@H](Sc2nc3ccccc3[nH]2)CN1CC1CCCCC1)N1CCOCC1	x	12%	x	x	-7%	-7%
CCNc1nc(C#N)nc(NCC)n1	x	x	x	x	19%	-8%
CC(=O)Nc1ccc2nc(-c3ccccc3)cn2c1	21	-18%	u	u	-11%	-10%
COc1ccc(-c2cc(C)no2)cc1S(=O)(=O)N1CCN(c2cccc(C)c2)C(C)C1 (centres undefined)	-74*	u	x	u	u	u
COCCCNC(=O)C[C@H]1C[C@H](C(=O)N2CCCCC2)[C@@]2(CCc3ccccc3)c3[nH]c4cc(-c5ccco5)ccc4c3CCN2C1=O	-28	-15%	x	x	-26%	u
CC1CCN(S(=O)(=O)c2cccc(C(=O)NCC3CCCO3)c2)CC1 (centres undefined)	-27	2%	29%[46.1 µM]	6.3µM*	-15%	-14%
COc1ccc2[nH]c(=O)c(CN(Cc3cccs3)C(=S)Nc3cccc(C)c3)cc2c1	-66*	-30%	4.5µM*	u	-15%	-12%
Cc1ccc(NC(=O)C[n+]2cc(-c3ccc(C)cc3)n3c2CCC3)cc1	-8	3%	-3%[46.1 µM]	-4%	-2%	-15%
O=C(CN1CCN(Cc2ccc(F)cc2)CC1)Nc1ccccc1F	-10	-12%	x	x	x	x
COc1cc(/C=N/NC(=S)NCc2ccccc2)ccc1OCC#N	-18	0%	u	u	u	-23%
CCCCn1c(SCC(=O)N2c3ccccc3CCc3ccccc32)nc2c1c(=O)n(C)c(=O)n2C	5	u	u	-4%	i	-10%
CCOC(=O)N1CCN(c2nc(-c3ccco3)cc(C(F)(F)F)n2)CC1	-62*	u	7%	2%	-16%	0%
CCOc1ccccc1N(CC(=O)N1CCc2ccccc2C1)S(=O)(=O)c1ccccc1	-15	40%	x	u	-10%	-19%
COc1ccc(CNC(=O)Cn2ccc3cc(S(=O)(=O)N4CCCCCC4)ccc32)cc1OC	-10	9%	x	1%[46.1 µM]	-16%	-14%
COc1ccc(S(=O)(=O)N(C)CC(=O)N2CCN(c3ccccc3)CC2)cc1	-3	-20%	u	x	-12%	-8%
CC1CCC(C(C)C)C(OC(=O)Cn2c(-c3ccc(F)cc3)[n+](C)c3ccccc32)C1 (centres undefined)	-102*	u	u	u	u	u
CCC(=O)c1cn(CC(=O)Nc2cccc(C)c2C)c2ccccc12	4	-18%	-20%	-3%	-17%	-1%
CN1CCOc2ccc(S(=O)(=O)NCCc3ccc(Cl)cc3)cc21	34	51%	x	x	x	x
CN(CC(=O)Nc1cccc(F)c1)C(=O)Cn1c(=O)oc2ccccc21	-10	-14%	x	x	x	x
CC(=O)N1CCN(c2ccc(NCc3ccc(-c4ccc(Br)cc4)o3)cc2)CC1	-80*	u	x	x	x	x
COc1ccccc1C(OC(=O)c1ccco1)C(=O)NCc1ccc(F)cc1 (centres undefined)	-3	1%	16%[46.1 µM]	3%	-12%	-8%
SMILES	HCMV inh	FMDV inh	Marburg entry inh	Lassa entry inh	Vaccinia mCherry	VACV Venus inh
CC(=O)c1ccc(Cc2ccc(C(C)=O)cc2)cc1	-88*	-9%	30%[46.1 µM]	-17%	-3%	3%
O=C(Nc1cc(F)ccc1F)N1CC(=O)N2[C@@H](CO)[C@H](c3ccc(Br)cc3)[C@@H]2C1	4	x	x	x	x	x
CSc1ccc(-c2cc(=O)c3ccccc3o2)cc1	-72*	21%	u	26%	-11%	-19%
CC(C)(C)c1ccc(-c2cn(-c3ccc(Br)cc3)c3[n+]2CCCS3)cc1	-98*	u	u	u	i	-6%
CC(CC(=O)Nc1cccc(S(=O)(=O)N2CCCCC2)c1)c1ccccc1 (centres undefined)	24	-11%	x	x	x	x
Cc1ccc2nc(SC(C)C(=O)Nc3cccc([N+](=O)[O-])c3)[nH]c2c1 (centres undefined)	-67*	u	u	-11%	-22%	u
N#Cc1c(Nc2ccccc2Cl)s[nH]c1=O	-87*	-18%	5%[46.1 µM]	-14%[46.1 µM]	-8%	-5%
COC(=O)N/N=C\c1c(C)nn(-c2ccccc2)c1Cl	2	48%	-20%	-15%	i	-15%
COc1cc(COCC(O)CN2CCN(CCN3C(=O)c4cccc5cccc(c45)C3=O)CC2)cc(OC)c1OC (centres undefined)	-76*	u	u	-10%	-23%	u
Cc1ccc(CNC(=O)C(=O)NCCCn2ccnc2)cc1	-67*	-9%	4%	-23%	-13%	-4%
Cc1nc2cc(-c3ccccc3)sc2c(=O)n1N	-89*	7.1µM*	u	u	-16%	-5%
CCN(CC)c1ccc(/C=N/NC(=S)NCc2ccco2)cc1	u	u	u	2.1µM*	u	-22%
Cc1cccc(CN2CCN(C3CN(CCc4ccccc4)S(=O)(=O)C3)CC2)c1 (centres undefined)	-63*	-10%	x	u	11%	1%
CCn1c(CSCc2ccc(C)cc2)nnc1SCC(=O)N1CCN(c2ccccc2)CC1	-34	22µM*	u	-16%	u	u
CC(C)(C)c1nnc(N/N=C/c2ccccc2O)n(N)c1=O	-102*	1%	u	u	2.8µM*	u
COCc1c(C(=O)N2CCC(N3CCCCC3)CC2)cnn1-c1ncc(C)c(-c2cccs2)n1	x	-14%	x	x	-11%	1%
O=C(COC(=O)[C@@H]1CC(O)CN1S(=O)(=O)c1ccc2c(c1)OCCO2)NCc1ccc(F)cc1 (some centres undefined)	53	21%	0%[46.1 µM]	14%[46.1 µM]	-5%	-5%
CC(C)N1CCN(C(=O)c2ccc(OC3CCN(CCc4ccccc4)CC3)cc2)CC1	-21	24%	11µM*	-16%	-14%	-11%
Cc1nnc(NC(=O)c2ccc(S(=O)(=O)N3CCc4ccccc4C3)cc2)o1	-39	-6%	x	x	x	x
CNC(=S)N(CCc1c(C)[nH]c2ccc(F)cc12)Cc1cccnc1	x	-14%	x	x	x	x
O=C(Nc1ccnn1C1CCN(Cc2cccc(OCCO)c2)CC1)c1cccc(F)c1	76	-16%	-10%	-21%	-5%	-17%
O=C(Oc1ccc(Cl)c2cccnc12)N1CCOCC1	65	6%	1%	-1%	i	-17%
COc1ccc(NC(=O)c2ccc3c(=O)n4c(nc3c2)CCCCC4)cc1	-30	-8%	15%[46.1 µM]	u	-11%	-13%
CCOC(=O)c1c(C)[nH]c(C)c1S(=O)(=O)NCC(=O)N1CCN(c2cc(Cl)ccc2C)CC1	-21	-23%	x	u	u	u
Cn1cc(S(=O)(=O)N2CCCC2)cc1C(=O)Nc1ccc(F)cc1F	u	18%	x	1%[46.1 µM]	-10%	-8%
